# Source: PubChem BioAssay AID493200 (National Center for Advancing Translational Sciences (NCATS), 2011)
# Inconclusive results are not listed. Where a call stands in place of a potency, no number is given. The source made the active and inactive calls. Calls come from the whole dose curve; as a rule, active = well fitted activation curve with a large enough effect; inconclusive = small, poorly fitted or top-dose-only effect; inactive = no such curve, though single readings can be large or run the other way.
# Assay: qHTS Assay for Rab9 Promoter Activators: Initial hit validation from the primary screen
# Conditions: Huh7 Rab9 promoter luciferase reporter, 24 h; series mostly up to 46.1 µM
# In short: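 Luciferase signal, read 10 min after Amplite reagent, reports Rab9 promoter activation. Compounds in DMSO were applied for 24 h at 37C to Rab9-luciferase Huh7 cells, pre-incubated 2 h in reduced-serum medium with 10% FBS.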
# Potency is the fitted concentration of half-maximal effect.
row,Structure (SMILES),Potency
1,COc1ccc(C)cc1N(C(=O)CNC(=O)c1ccco1)C(C(=O)NC1CCCC1)c1cccnc1 (stereo not given),inactive
2,O=C(CCNC(=O)c1ccc(Br)o1)NCc1ccc(Cl)cc1,inactive
3,CCc1cc(C(=O)Nc2ccccc2)cs1,2.81 µM (active)
4,NC(=O)C(=O)NN=C1C2CC3CC(C2)CC1C3,inactive
5,N#C/C(=C\c1ccc[nH]1)C(=O)Nc1ccccc1Cl,3.53 µM (active)
6,O=C(C[N+]1(CC#Cc2ccccc2)CCCCC1)c1ccccc1,inactive
7,COc1ccc([N+](=O)[O-])cc1COc1ccc2c(-c3ccccc3)cc(=O)oc2c1,inactive
8,COc1ccc(S(=O)(=O)NC(C(=O)NCCc2ccccn2)C(C)C)cc1 (stereo not given),inactive
9,CCCCn1c(CCNC(=O)c2cccs2)nc2ccccc21,inactive
10,COc1ccc(OC)c(S(=O)(=O)N2CCN3CCCC3C2)c1 (stereo not given),inactive
11,Cc1nc(-c2ccc(S(=O)(=O)Oc3ccc(Cl)cc3Cl)s2)cs1,inactive
12,O=C(Nc1nc2ccc(F)cc2s1)c1ccc(N2CCCC2=O)cc1,0.199 µM (active)
13,COCCNC(=O)CN1C(=O)NC(c2ccccc2)(c2ccccc2)C1=O,inactive
14,Cc1ccc(C2C3=C(CC(C)(C)CC3=O)N(CCN3CCOCC3)C3=C2C(=O)CC(C)(C)C3)cc1,inactive
15,COc1ccc(S(=O)(=O)N2CCCC(C(=O)NCc3ccncc3)C2)cc1Cl (stereo not given),inactive
16,O=C(C1COc2ccccc2O1)N1CCN(S(=O)(=O)c2ccccc2)CC1 (stereo not given),inactive
17,CCOc1ccc(CNC(=O)C2CCCN(S(C)(=O)=O)C2)cc1OC (stereo not given),inactive
18,O=C(CSc1nnc(-c2ccc([N+](=O)[O-])cc2)o1)Nc1ccccn1,0.56 µM (active)

row,Structure (SMILES),Potency
1,O=C(CCCC(=O)N(CC(=O)NC1CCCCC1)c1cccc(F)c1)Nc1ccccn1,inactive
2,CC1CN(C(=O)c2ccncc2)CC(C)O1 (stereo not given),inactive
3,Cc1nc(SCC(=O)NC(=O)NC(C)(C)C)nc(C)c1C,inactive
4,COc1ccc(NC(=S)NNC(=O)c2cccs2)cc1,31.5 µM (active)
5,Cc1ccc(C#N)c(SCC(=O)Nc2nccs2)n1,0.791 µM (active)
6,O=C(NCCSCc1c(F)cccc1Cl)c1ccc(CN2CCOCC2)cc1,inactive
7,CCN(CC)S(=O)(=O)c1ccc(NCc2ccccn2)nc1,inactive
8,CC(C)C(NC(=O)c1ccc([N+](=O)[O-])cc1Cl)C(=O)N1CCCC1 (stereo not given),inactive
9,COc1ccc(C2(CNC(=O)/C=C/c3ccco3)CCCC2)cc1OC,inactive
10,O=C(CCCN1C(=O)C(c2ccccc2)Oc2cccnc21)Nc1ccccc1Cl (stereo not given),inactive
11,CC(C)CC(=O)N1CCN(c2ccc(NC(=O)c3ccco3)cc2)CC1,inactive
12,COc1ccccc1CNC(=O)COc1ccc(C)cc1,inactive
13,COCc1cc(C)nc(N/N=C/c2ccc(-c3ccc(Cl)cc3[N+](=O)[O-])o2)c1C#N,inactive
14,CCC(=O)Nc1cc(-c2cc3ccccc3oc2=O)ccc1OC,0.791 µM (active)
15,COC(=O)c1cn(NC(=O)C2CCCCC2)c(=O)c2ccccc12,inactive
16,Fc1ccc(-c2nc3nc4ccccc4nc3n2Cc2ccco2)cc1,inactive
17,Nc1ccc(C(=O)Nc2ccccc2N)cc1,15.8 µM (active)
